# From PubChem BioAssay (EPA / NIEHS)
# Several values for one entry are separate records, joined by “and”; a condition that tells them apart may be missing. Identical values can stand only once. Activity calls are given as the source filed them. Rule for the calls: active = hit-call score of the fitted dose curve at least 0.9, where 1 is the maximum; inactive = score below 0.9.
# Assay: ATG_EGR_CIS: Attagene CIS-FACTORIAL HepG2 Assay for human Early Growth Response 1 (EGR1) (AID 2282938)
# Details: HepG2 Attagene CIS-FACTORIAL EGR reporter mRNA; actives raise or lower the signal
# How it was run: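 HepG2 cells transiently transfected with cis-promoter-driven multiplexed reporter transcription units; reporter mRNA measured 24 h after compound dosing by RT-PCR, 6-FAM primer extension, HpaI digestion and capillary electrophoresis. Bidirectional fit versus DMSO baseline.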
Compound,outcome,AC50
CCC(C)c1nccnc1OC (stereo not drawn),inactive,–
CCCCCCCCCC=CCC1CC(=O)OC1=O (stereo not drawn),inactive,–
CCCCCCCCCCCC(=O)O,inactive,–
C[C@]12CC[C@@H]3c4ccc(O)cc4CC[C@H]3[C@@H]1C[C@@H](O)[C@@H]2O,inactive,–
CC(=O)Nc1ccc(O)cc1,inactive,–
O=C(O)C(=O)O,inactive,–
O=S(=O)(O)c1ccc2cc(O)ccc2c1,inactive,–
Cc1ccc(C)c(S(=O)(=O)O)c1,inactive,–
CCCCCCCCCCCCCCCC(=O)OC,inactive,–
CCC(C)c1ccccc1O (stereo not drawn),inactive,–
CC(C)[C@@H]1CC[C@@H](C)C[C@H]1O,inactive,–
O=C1NS(=O)(=O)c2ccccc21,inactive,–
CN(C)c1ccc(C(=C2C=CC(=[N+](C)C)C=C2)c2ccccc2)cc1,–,1.46 µM (active) and 1.85 µM (active)
O=C(F)C(F)(F)C(F)(F)C(F)(F)C(=O)F,inactive,–
CC(=O)CC(C)C,inactive,–
CCCCCCCCCCCC,inactive,–
CCCCC=O,inactive,–
OCC(CO)(CBr)CBr,inactive,–
CCCCC(CC)C(=O)O (stereo not drawn),inactive,–

Compound,outcome,AC50
Cc1ccc(S(=O)(=O)O)cc1,inactive,–
CCCCCCCCCCCCCCC,inactive,–
NS(=O)(=O)O,inactive,–
CNNCc1ccc(C(=O)NC(C)C)cc1,inactive,–
C=CCOCC(CO)(CO)CO,inactive,–
O=C(c1ccccc1)c1ccccc1,inactive,–
CCCC=O,inactive,–
Cc1[nH]nc2c1N=C(c1ccccc1Cl)c1cc([N+](=O)[O-])ccc1N2,inactive,–
CC(C)c1c(C(=O)Nc2ccccc2)c(-c2ccccc2)c(-c2ccc(F)cc2)n1CC[C@@H](O)C[C@@H](O)CC(=O)O,–,94.5 µM (active) and 28.3 µM (active)
O=C(CCCN1CCC(O)(c2ccc(Cl)cc2)CC1)c1ccc(F)cc1,–,33.4 µM (active)
O=C(OC(=O)C(F)(F)C(F)(F)F)C(F)(F)C(F)(F)F,inactive,–
CCC1CO1 (stereo not drawn),inactive,–
O=C(NO)c1ccccc1,inactive,–
CS(=O)(=O)c1ccc([C@@H](CC2CCCC2)C(=O)Nc2cnccn2)cc1Cl,–,50.6 µM (active)
O=S(=O)(O)c1ccccc1,inactive,–
CC(C)C=O,inactive,–
c1cnc2c(c1)ccc1cccnc12,inactive,–
c1cc[nH]c1,inactive,–
CC(O)COc1ccccc1 (stereo not drawn),inactive,–
